# Assay outcomes from PubChem.
# Compounds with a hit are over-represented: about 2.1% of the library has one in this group of screens.
# PvdQ inh – P. aeruginosa PvdQ acylase inhibition; purified PvdQ acylase, fluorescence plate reader; inhibition, % at 10 µM; 340,000 tested, 0.063% active; AID 488965; in the data active = inhibition above about 30%, passing the limit was not always enough;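 also: 0% = vehicle neutral wells and 100% = reference inhibitor wells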
# Ecoli rRNA inh – inhibits bacterial ribosomal RNA function over humanized ribosomes; E. coli WT GFP vs humanized-ribosome RFP mutants, fluorescence, 24 h; stronger effect = lower value; DMSO median 0, no signal -100; GFP signal change (wild-type ribosome), % (no concentration beside the values); 350,000 tested, 1.6% active; AID 720706;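 active = significant combined selectivity score with lowered wild-type GFP, culture density cut under 30%, mutant RFP and density less affected; inactive = any of these conditions unmet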
# CFTR F508del cor – CFTR F508del correction in bronchial cells; CFBE cells, YFP halide quenching; stimulated with forskolin plus potentiator P3; % fluorescence drop versus neutral controls; AID 720511; activity (quench increase), % at 7.58 µM; 350,000 tested, 0.36% active;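 active = mean added fluorescence quench of at least 8% versus neutral control, with both replicates also reaching 8%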;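 also: cells transiently co-express mutant CFTR-F508del with the halide-sensitive YFP; corrector assay measuring rescue of mutant channel to the surface after 24 h compound exposure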
# ARNT TACC3 PPI – ARNT/TACC3 interaction disruption. Q9Y6A5. AlphaScreen His-ARNT PAS-B/GST-TACC3 binding, luminescence; TACC3 fragment carries E629A point mutation. inhibition, % at 9.99 µM. 390,000 tested, 0.66% active. AID 623870;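 active = mean inhibition of replicates at least 50% and at least half of replicates each reaching 50%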;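 also: 0% = complete ARNT plus TACC3 wells and 100% = ARNT alone without TACC3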
# ERAP1 HTS inh – inhibitors of human ERAP1 aminopeptidase. Q9NZ08. recombinant ERAP1, Leu-AMC fluorescence, 60 min. inhibition, % at 10.7 µM. 340,000 tested, 0.15% active;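 active = mean replicate inhibition of at least 30%, or all replicates individually reaching that 30% level; inactive = mean below 30% and not every replicate reaching it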;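 also: 0% = neutral control wells and 100% = L-leucinethiol positive control wells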
# Starred values were filed as active, the others as inactive; / = not tested or not shown; + = active, no number.
SMILES,PvdQ inh,Ecoli rRNA inh,CFTR F508del cor,ARNT TACC3 PPI,ERAP1 HTS inh
Cc1ccc(NC(=O)Nc2ccc3c(c2)C(=O)N(C)[C@H]2CC[C@H](CC(=O)NCC(F)(F)F)O[C@H]2CO3)cc1,/,0,/,-11,-2
CN(Cc1c(F)cccc1Cl)C(=O)c1ccc(NC(=O)CC2SC(N3CCCCC3)=NC2=O)cc1 (stereo not given),-10,-1,11*,-1,0
Cc1nn(C)cc1NC(=O)C[C@@H]1CC[C@@H]2[C@H](COc3ccc(NC(=O)C4CCOCC4)cc3C(=O)N2C)O1,/,1,/,-5,0
Cc1ccc(S(=O)(=O)N(C)C[C@H]2Oc3ccc(NC(=O)NC(C)C)cc3C(=O)N([C@@H](C)CO)C[C@H]2C)cc1,/,-2,-2,-5,-1
C[C@@H]1CN([C@@H](C)CO)C(=O)c2cc(C3=CCCCC3)cnc2O[C@@H]1CN(C)C(=O)Cc1ccncc1,/,1,3,3,10
O=C(Nc1cc(F)ccc1F)N[C@H]1CC[C@H](CCNC(=O)c2cnccn2)O[C@@H]1CO,/,0,0,-7,0
CC[C@H]1CC=CC[C@@H](C)Oc2ccccc2C(=O)N(C)[C@H](C(C)C)C(=O)N1 (mixture of isomers),/,-7,/,/,/
O=C(N/N=C/c1cccc2ccccc12)c1ccncc1,-10,0,-3,5,1
Cc1ccc(C(=O)NC(=S)c2c(C)cc3ccccn23)cc1,/,-15*,-3,/,2
COc1ccc(C2NC(=S)NC3=C2N2CCC3CC2)cc1 (stereo not given),-11,7,-1,+,-1
O=C(CCCl)Nc1nc2c(s1)CCc1ccccc1-2,-17,-20,8.8*,-18,4
O=c1cc(-c2ccccc2)[nH]c2ccc(F)cc12,-11,13,8.6*,-10,/
CC1(C)Cc2ccccc2C2=NNC(=O)C2=N1,18,3,-1,61*,-1
CCCC(=O)N1CCN(c2nc3c(OC)ccc(Cl)c3s2)CC1,-6,-36*,-4,24,2
COc1ccc2c3c(n(C)c2c1)[C@H](CO)N(C(=O)Cc1ccccc1)CC31CN(C(=O)Cc2ccccc2)C1,/,-3,0,/,-4
O=C(CN(Cc1ccccc1Cl)S(=O)(=O)c1ccc(Cl)cc1)N/N=C/c1ccc(C(=O)O)cc1,7,-41,-2,51*,-9
C[C@@H]1CN([C@@H](C)CO)C(=O)c2cc(-c3ccc(F)cc3)cnc2O[C@@H]1CN(C)Cc1ccc(F)cc1,/,4,-2,/,/
Cc1ccccc1CSc1nc2[nH]ncc2c(=O)[nH]1,-8,-7,3,-3,0
O=C(CCN1CCOCC1)NNC(=S)NC(=O)c1ccccc1,-12,0,1,48*,10
C[C@H](C(=O)N(C)C[C@@H]1OCc2ccccc2-c2c(n(C)c3ccccc23)C(=O)N([C@@H](C)CO)C[C@@H]1C)c1ccccc1,/,-8,-1,/,-4
O=C(Nc1cc(F)ccc1F)N[C@@H]1CC[C@@H](CCn2cc(C3CCCC3)nn2)O[C@@H]1CO,/,2,0,/,2
Cc1ccccc1-c1ccc([C@@H]2[C@H]3CN(S(=O)(=O)c4cn(C)cn4)CCCCN3[C@H]2CO)cc1,/,-1,-1,4,1
C[C@H]1CN([C@@H](C)CO)C(=O)c2cc(C#Cc3ccccc3F)cnc2O[C@H]1CN(C)C(=O)C1CCCCC1,/,-10,-2,/,/
O=c1c2ccccc2nc(COc2ccccc2)n1/N=C/c1ccc(O)cc1O,-8,-31*,-1,8,/
CCC(=O)N(C)C[C@H]1Oc2ncc(-c3ccccc3OC)cc2C(=O)N([C@@H](C)CO)C[C@H]1C,/,0,0,-4,-2
O=C(c1ccncc1)N1CC(=O)N2[C@H](C1)[C@@H](c1ccc(-c3ccccc3F)cc1)[C@@H]2CO,/,-1,-2,/,4
COc1cccc2c1C(=O)c1c(O)c3c(c(O)c1C2=O)C[C@](O)(C(C)=O)C[C@H]3O[C@@H]1C[C@@H](N)[C@@H](O)[C@@H](C)O1,-8,/,31*,16,19
Cc1nc2ccccc2c(=O)n1/N=C/c1cccs1,-15,-19*,-2,-1,0
CCN(c1ccccc1)S(=O)(=O)c1cc(C(=O)Nc2ccccc2Cl)ccc1F,49*,-22,/,20,2
CCCOc1ccc(C(=O)CCC(=O)OCC(=O)Nc2cccc(S(N)(=O)=O)c2)cc1,49*,-2,2,-4,-2
